Test results as given in PubChem BioAssay AID1233 (SRMLSC, 2008).
Entries with a potency or affinity are not part of this list.

What follows are molecules tested against HMG-CoA reductase [Enterococcus faecalis] (UniProt Q9FD70) (assay: inhibitors of E. faecalis class II HMGR, confirmation, biochemical, Enterococcus faecalis (AID 1233;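 further: 0% = full reaction carrier wells and 100% = background wells lacking mevalonate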)). Details: purified E. faecalis HMGR, NADPH absorbance 340 nm kinetics; series mostly up to 100 µM; inhibition: at the top concentration.

inhibition, inactive:
Cn1nccc1C(=O)N1CCc2ccccc21 -1.21%
C=CCn1c(Oc2ccccc2)nc2c1c(=O)n(C)c(=O)n2C 0.56%
O=C(Nc1ccncc1)c1ccc(C(=O)Nc2ccncc2)cc1 -3.46%
O=C(N/N=C/c1cc(Br)cc(Br)c1O)c1cccc(N2CCCC2=O)c1 -8.18%
COc1ccc(-c2[nH]nc3c2C(c2ccsc2)C(C#N)=C(N)O3)cc1 (stereo not drawn) -0.58%
O=C(c1cc([N+](=O)[O-])ccc1N1CCCCC1)N1CCc2ccccc21 2.36%
CCN1CCN(CCC(=O)Nc2ccc3c(c2)OCO3)CC1 -5.86%
CC(=O)Nc1ccc(C(=O)CSc2nnc(Cc3ccccc3)o2)cc1 -5.67%
Cc1ccc(S(=O)(=O)ON2C(=O)c3ccccc3C2=O)c(C)c1 -6.06%
O=C(NCCOc1ccccc1Cl)C(=O)c1c[nH]c2ccccc12 0.25%
CCCn1c(C(O)c2ccc(OC)cc2)nc2ccccc21 (stereo not drawn) 2.18%
CC(C)(C)[C@H]1C=C(C(=O)N2CCN(Cc3ccc4c(c3)OCO4)CC2)O[C@@H](OCc2ccc(CO)cc2)C1 -1.99%
O=C1CN(C(=O)CSc2nc3cc(Cl)ccc3c(=O)n2Cc2ccccc2)c2ccccc2N1 -1.36%
CCSc1nnc(NC(=O)CN2C(=O)C3CC=CCC3C2=O)s1 (stereo not drawn) -6.44%
COc1ccc(N=c2ssnc2Cl)cc1 -7.45%
c1ccc(-c2nnc(SCc3nnc(-c4cccs4)o3)o2)cc1 -3.7%
CCN(CC)S(=O)(=O)c1cccc(C(=O)N[C@H](C(=O)Nc2nc3ccccc3s2)C(C)C)c1 -9.14%
C=CCn1cnc2c(c1=O)c1nc3ccccc3nc1n2/N=C/c1cc(OC)c(OC)c(OC)c1 -0.47%
CC(Sc1nnc(-c2ccccc2)c(-c2ccccc2)n1)C(=O)Nc1ncc(Cl)cc1Cl (stereo not drawn) 2.62%
Cc1ccc2nc(-c3cc(N)cc(N)c3)oc2c1 -10.3%
Cc1c(NC2(c3nnnn3-c3ccc(Br)cc3)CCCCC2)c(=O)n(-c2ccccc2)n1C -7.18%
CCCc1nc(NCc2ccccn2)c2nnn(Cc3ccccc3F)c2n1 -4.22%
COCCNC(=O)C1c2cc(OC)c(OC)cc2C(=O)N(C)C1c1cccnc1 (stereo not drawn) -0.13%
O=C(CN1CCC2(CC1)OCCO2)c1ccc2cc[nH]c2c1 1.36%
CCC(=O)Nc1ccc2c(c1)nc(CN1CCCCC1)n2C -3.15%
Cc1ccccc1-n1nc(C)c2cc(C(=O)N3CCN(S(=O)(=O)c4ccc(F)cc4)CC3)sc21 -8.54%
O=C(NCc1ccccc1Cl)c1cc([N+](=O)[O-])ccc1Cl -4.55%
[O-]C1=N/[N+](=C/c2ccc(Cl)c(Cl)c2)CC1 -2.55%
CCN1C(=O)/C(=C\C=C\c2ccccc2[N+](=O)[O-])SC1=S -12.6%
O=[N+]([O-])c1ccc(N/N=C/c2ccc(O)c(O)c2O)c(S(=O)(=O)N2CCOCC2)c1 -14%
CC(C)(C)c1ccc(C(=O)Nc2ccc(NC(=O)c3ccco3)cc2)cc1 -4.08%
Cc1ccccc1Nc1nc(N)nc(CN2CCN(Cc3ccc4c(c3)OCO4)CC2)n1 -8.07%
C=CCn1c(C)c(C(C)=O)c(N2CCCC2)nc1=S 0.13%
CCOC(=O)C(NC(C)=O)(Nc1ccc(S(=O)(=O)Nc2cc(C)nc(C)n2)cc1)C(F)(F)F (stereo not drawn) 0.13%
CCOc1cc(/C=N\NC(=O)OC(C)(C)C)ccc1OC(=O)c1ccco1 -8.84%
CCOc1cc(S(=O)(=O)N(CC)CC)c(OCC)cc1-n1cnnn1 -0.8%
CCOc1cccc2cc(C(N)=O)c(=NCc3ccccc3)oc12 -4.04%
O=C(O)c1cc(CN2CCOCC2)oc1-c1ccccc1 -1.88%
